# Experimental data taken from PubChem BioAssay (NCATS).
# Results filed as inconclusive are left out. The source made the active and inactive calls. Calls follow the shape of the dose curve; as a rule, active = well fitted cell-killing curve with a large enough effect; inconclusive = small, poorly fitted or top-dose-only effect, or effect the other way; inactive = no such curve, though single readings can be large or run the other way.
# Experiment: Quantitative High-Throughput drug screen in 47 multiple myeloma cell lines against the NCATS MIPE library collection: JIM1_ECACC cell viability assay (AID 1918964)
# Conditions: JIM1 myeloma viability, CellTiter-Glo ATP luminescence, 48 h; series mostly up to 45.8 µM
# Source text: PI: Beverly A. Mock Ph.D.
# Laboratory of Cancer Biology and Genetics,
# Center for Cancer Research, National Cancer Institute,
# National Institute of Health, Bethesda, Maryland
# Drug resistance and disease progression are common in multiple myeloma (MM) patients, underscoring the need for new therapeutic combinations. […] We hypothesized that effective combinations would reduce MYC expression and enhance p16 activity. […] These preclinical data identify potentially useful drug combinations for evaluation in drug-resistant MM and reveal potential mechanisms of combined drug sensitivity.
# Described herein is the primary MIPE qHTS used to cherrypick compounds. Validated compounds were then further tested for potential synergistic activiy.
# [1] Peat TJ, Gaikwad SM, Dubois W, Gyabaah-Kessie N, Zhang S, Gorjifard S, Phyo Z, Andres M, Hughitt VK, Simpson RM, Miller MA, Girvin AT, Taylor A, Williams D, D'Antonio N, Zhang Y, Rajagopalan A, Flietner E, Wilson K, Zhang X, Shinn P, Klumpp-Thomas C, McKnight C, Itkin Z, Chen L, Kazandijian D, Zhang J, Michalowski AM, Simmons JK, Keats J, Thomas CJ, Mock BA. Drug combinations identified by high-throughput screening promote cell cycle transition and upregulate Smad pathways in myeloma. Cancer Lett. 2023 Aug 1;568:216284. doi: 10.1016/j.canlet.2023.216284. Epub 2023 Jun 24. PMID: 37356470; PMCID: PMC10408729.
# SEQUENCE No. (e.g., 1, 2, 3, etc.); […] (e.g., Cells, Incubation, Reagent, etc.); VALUE and DESCRIPTION.
# 1; Cells; 5 uL; white, solid bottom 1536-well Greiner assay plate.
# 2; Compounds; 23 nL; Kalypsis pin tool (Wako USA) equipped with a 1536-well pin head to transfer to the assay plates.
# 3; Incubation; 48 hours; 37C incubation.
# 4; Reagent;5uL; CellTiter Glo (Promega).
# 5; Detector; 425V; Luminescence; Viewlux PerkinElmer.
# NOTES (numbers refer to Sequence numbers above)
# 1. The cell-based screening methods employed in this study were like those previously published. Briefly, the corresponding myeloma cell lines were screened in 1,536-well plates with 500 cells, 5-uL per well for inhibition of cell viability (assessed by measuring ATP levels with CellTiterGlo).
# 2. NCATS MIPE 4.0 library of approved and investigational drugs were added using the Kalypsis pin tool. Wells treated with DMSO only for 100% viability and media only wells for 0% viability were used as controls.
# 3. The assay plates were covered and incubated for 48 hours in a 37C, 5% CO2 incubator with controlled humidity.
# 4. After 48 hours, CellTilter-GloTM luminescent substrate mix (Promega) reagent was added to the assay plate and plates we incubated for 5 min at room temperature.
# 5. Signal was measured as median relative luminescence units on a ViewLux (PerkinElmer) multiplate reader.
# [1] Heske CM, Davis MI, Baumgart JT, Wilson K, Gormally MV, Chen L, Zhang X, Ceribelli M, Duveau DY, Guha R, Ferrer M, Arnaldez FI, Ji J, Tran HL, Zhang Y, Mendoza A, Helman LJ, Thomas CJ. Matrix Screen Identifies Synergistic Combination of PARP Inhibitors and Nicotinamide Phosphoribosyltransferase (NAMPT) Inhibitors in Ewing Sarcoma. Clin Cancer Res. 2017 Dec 1;23(23):7301-7311. doi: 10.1158/1078-0432.CCR-17-1121. Epub 2017 Sep 12. PMID: 28899971; PMCID: PMC6636827.
# Potency is read from the fitted curve at half-maximal effect.
row,SMILES,Potency
1,COc1ccc2c(c1)CC[C@@H](CN(C)CC(=O)O)[C@H]2c1ccccc1,372 nM (active)
2,Cc1cc(Nc2cc(N3CCN(C)CC3)nc(C=Cc3ccccc3)n2)n[nH]1,4810 nM (active)
3,COc1cc(-c2nn(C3CCC(N4CCN(C(C)=O)CC4)CC3)c3ncnc(N)c23)ccc1NC(=O)c1cc2ccccc2n1C (stereo not given),235 nM (active)
4,CC(=O)SC[C@@H](C)C(=O)N1CCC[C@H]1C(=O)N[C@@H](Cc1ccccc1)C(=O)O,inactive
5,O=c1c2ccccc2nc2n1CCc1c-2[nH]c2ccccc12,inactive
6,CN1CCN(c2cc(C(=O)Nc3ccc4c(c3)-c3c(c(C(N)=O)nn3-c3ccc(F)cc3)CC4)c(Cl)cn2)CC1,8330 nM (active)
7,CC(C)c1noc(N2CCC(COc3ccc(-c4ccc(S(C)(=O)=O)cc4)nc3)CC2)n1,inactive
8,Cc1cc(Nc2ncnc3ccc(-c4ccc(CNCCS(C)(=O)=O)o4)cc23)ccc1Oc1ccn2ncnc2c1,5260 nM (active)
9,Cc1cc(C(=O)N2CCN(c3cccc(Cl)c3)CC2)n(-c2ccccc2)n1,11.8 nM (active)
10,CC(NCc1ccc2c(c1)nc(NC(=O)c1ccc(-c3cn[nH]c3)s1)n2CC(C)(C)O)C(C)(C)C (stereo not given),46.9 nM (active)
11,Cc1ccc(C(=O)Nc2cccc(C(F)(F)F)c2)cc1-c1ccc2nc(NCCN3CCOCC3)ncc2c1,1050 nM (active)
12,Nc1ccccc1NC(=O)c1ccc(CNc2nccc(-c3cccnc3)n2)cc1,1320 nM (active)
13,Cc1cccc(C=NNc2cc(N3CCOCC3)nc(OCCc3ccccn3)n2)c1,935 nM (active)
14,CC(C)(C)c1cnc(CSc2cnc(NC(=O)C3CCNCC3)s2)o1,74.3 nM (active)
15,Cn1cncc1[C@@](N)(c1ccc(Cl)cc1)c1ccc2c(c1)c(-c1cccc(Cl)c1)cc(=O)n2C,935 nM (active)
16,Cc1ccc(-c2ncn(-c3ccc(Nc4nccc(-c5cccc(N6CCOCC6)c5)n4)cc3)n2)cn1,66.2 nM (active)
17,COc1cc2c(Oc3ccc(-c4cnc(Nc5ccc(F)cc5)n(C)c4=O)cc3F)ccnc2cc1OCCCN1CCOCC1,1180 nM (active)
18,Cc1coc2c1C(=O)C(=O)c1c-2ccc2c1CCCC2(C)C,inactive
19,O=C(Nc1ncc(-c2cc(C(F)F)nn2-c2c(Cl)cccc2Cl)s1)C1CC1,166 nM (active)
20,CNC(=O)c1cc(Oc2ccc(NC(=O)Nc3cc(C(C)(C)C)nn3-c3ccc4ncccc4c3)c(F)c2)ccn1,7430 nM (active)

row,SMILES,Potency
1,NC(=O)Nc1cc(-c2cccc(F)c2)sc1C(=O)N[C@H]1CCCNC1,105 nM (active)
2,CCNC(=O)Nc1ccc2ncc(Nc3ccc(C)cc3)nc2n1,935 nM (active)
3,CC(C)c1cnn2c(NCc3ccccc3)cc(N[C@@H](CO)[C@H](O)CO)nc12,132 nM (active)
4,CN(C)CC=CC(=O)Nc1cc2c(Nc3ccc(F)c(Cl)c3)ncnc2cc1O[C@H]1CCOC1,2960 nM (active)
5,CNC(=O)c1ccc(N2C(=S)N(c3cnc(C#N)c(C(F)(F)F)c3)C(=O)C23CCC3)cc1F,1870 nM (active)
6,NC1(Cc2ccc(Cl)cc2)CCN(c2ncnc3[nH]ccc23)CC1,2960 nM (active)
7,COc1cc2c(NC3CCN(C(C)C)CC3)nc(C3CCCCC3)nc2cc1OCCCN1CCCC1,23500 nM (active)
8,COc1ccc(C(=O)CC2(O)C(=O)Nc3c(Cl)ccc(Cl)c32)cc1 (stereo not given),1050 nM (active)
9,O=C(O)c1ccc2c(c1)nc(Nc1cccc(Cl)c1)c1ccncc12,6620 nM (active)
10,CC(C)c1ccc(Cn2ccc3c4c(N)nc(NC5CC5)nc4ccc32)cc1,1870 nM (active)
11,Nc1ncnc2c1c(-c1cccc(OCc3ccccc3)c1)cn2C1CC(CN2CCCC2)C1 (stereo not given),296 nM (active)
12,COc1cc2ncn(-c3cc(OCc4ccccc4C(F)(F)F)c(C(N)=O)s3)c2cc1OC,296 nM (active)
13,O=C(O)CO.[NH2-].[NH2-].[Pt+2],inactive
14,CCS(=O)(=O)c1cccc(-c2cc(C(=O)NC3CCN(C)CC3)c(C)c3[nH]c4ncc(C)cc4c23)c1,935 nM (active)
15,CNc1nccc(-c2cccnc2Oc2cc(C(=O)Nc3cccc(C(F)(F)F)c3)ccc2C)n1,8330 nM (active)
16,Cc1cc(Nc2cc(CN3CCOCC3)c3nc(C)c(Cc4ccc(Cl)cc4F)n3n2)n[nH]1,418 nM (active)
17,CC1(C)OC2=C(C(=O)c3ccccc3C2=O)[C@H](NCc2ccccc2)[C@H]1O,2640 nM (active)
18,COc1cc2ncnc(Nc3ccc(F)c(Cl)c3)c2cc1NC(=O)C=CCN1CCCCC1,10500 nM (active)
19,Cc1cc(Nc2cc(N3CCN(C)CC3)nc(Sc3ccc(NC(=O)C4CC4)cc3)n2)n[nH]1,6620 nM (active)
20,C=CC(=O)Nc1cc2c(Nc3ccc(F)c(Cl)c3)ncnc2cc1C#CC(C)(C)N1CCN(C)CC1,1050 nM (active)
